# TDP1 cell CPT: DT40-hTDP1 cell growth loss with CPT; Potency, µM (top dose mostly 46.2 µM), inactives show at the highest dose activity change, negative = growth inhibition, actives largely listed as inhibitors; chicken DT40 Tdp1-/-;hTDP1 cells + 20 nM CPT, ATP luminescence, 48 h; 420,000 compounds, 12% hits; AID 686979; also: potency is read from the fitted curve at half-maximal effect; % is scaled to controls: 0 for no effect and ±100 for the full control effect; nearly all actives have a fitted effect of over 55% in size
#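 Chicken DT40 Tdp1-/- cells complemented with human TDP1, 400 cells/well, exposed to compounds plus 20 nM camptothecin for at least 48 h at 37 C; viability read as ATP content by CellTiter-Glo luminescence.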
# TGFb inhibitor: inhibitors of TGF-b signaling. HepG2 CAGA-GFP TGF-b/SMAD3 reporter, GFP fluorescence, 18 h; TGF-beta stimulated, 500 pg/mL final. Potency, µM (series often up to 46.1 µM), without a hit: at the top dose activity, negative = inhibition, usual class: inhibitors. 410,000 compounds, 1.2% hits. AID 588855; also: potency is read from the fitted curve at half-maximal effect; % is scaled to controls: 0 for no effect and ±100 for the full control effect; nearly all actives have a fitted effect of over 65% in size
#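 First, reporter cells (HEPG2 CAGA-GFP) rested 2 h at 37 degrees C. Next, compounds were pinned in and TGF-beta added to 500 pg/mL final. After 18 h, GFP was imaged per cell and summed per well.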
# IL-1B inflam inh: inflammasome signaling inhibition, IL-1 beta readout; THP-1 LPS/ATP IL-1B secretion, AlphaLISA, 16 h; active compounds read low; activity change, % at 57.5 µM; 360,000 compounds, 4.7% hits; AID 743279; in the data active = activity change below about -50%; inconclusive = mostly about -30% to -49%; also: % is scaled to controls: 0 for no effect and ±100 for the full control effect
#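 THP-1 cells pretreated 1 hr with compounds (up to 57.5 uM final), then stimulated with LPS (250 ng/mL final) plus ATP (1.25 mM final); secreted IL-1B measured by AlphaLISA after 16 hr, decreased signal indicating inhibition.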
# DT40 TDP1 no CPT: qHTS for Inhibitors of human tyrosyl-DNA phosphodiesterase 1 (TDP1): qHTS in cells in absence of CPT | DT40 Tdp1-/- hTDP1 cells, no CPT, ATP luminescence, 48 h | Potency, µM (series often up to 46.2 µM), without a hit: top-dose activity change, negative = growth inhibition, actives largely listed as inhibitors | 420,000 compounds, 15% hits; also: potency is read from the fitted curve at half-maximal effect; % is scaled to controls: 0 for no effect and ±100 for the full control effect; nearly all actives have a fitted effect of over 55% in size
#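 Camptothecin absent (DMSO only). Human TDP1-complemented DT40 knockout cells, 400 cells/well, 37 °C for minimum 48 hr; ATP measured via CellTiter-Glo, 30 min dark incubation, luminescence.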
# ASM inhibitor: inhibitors of human secretory acid sphingomyelinase. P17405. placental ASM, HMU-PC fluorogenic substrate, 60 min. Potency, µM (doses to about 57.5 µM), without a hit: top-dose activity change, negative = inhibition, most hits filed as inhibitors. 340,000 compounds, 0.006% hits. AID 504937; also: potency is read from the fitted curve at half-maximal effect
# Target sequence (P17405 47-631 limits assumed): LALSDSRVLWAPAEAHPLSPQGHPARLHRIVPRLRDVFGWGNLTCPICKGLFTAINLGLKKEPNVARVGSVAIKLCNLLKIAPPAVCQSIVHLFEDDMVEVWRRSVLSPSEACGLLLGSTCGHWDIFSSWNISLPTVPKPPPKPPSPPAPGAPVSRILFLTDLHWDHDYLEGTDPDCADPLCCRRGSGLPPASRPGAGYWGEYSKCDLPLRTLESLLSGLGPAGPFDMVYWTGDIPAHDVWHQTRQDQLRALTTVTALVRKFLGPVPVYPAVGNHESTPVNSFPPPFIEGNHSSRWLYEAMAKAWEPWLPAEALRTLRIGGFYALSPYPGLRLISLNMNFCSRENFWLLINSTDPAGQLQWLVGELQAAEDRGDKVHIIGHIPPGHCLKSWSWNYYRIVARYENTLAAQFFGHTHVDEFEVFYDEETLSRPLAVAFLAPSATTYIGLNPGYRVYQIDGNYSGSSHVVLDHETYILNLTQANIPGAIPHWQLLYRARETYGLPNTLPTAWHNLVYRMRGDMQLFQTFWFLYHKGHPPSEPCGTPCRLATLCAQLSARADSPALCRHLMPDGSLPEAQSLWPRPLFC
#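 Steps: dispense placental human ASM, pin compound, wait 10 min at room temperature, add HMU-PC0 substrate at 9 uM final, incubate 60 min at 37 °C, add stop solution raising pH to 10, read fluorescence.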
# HepG2 tox: HepG2 cytotoxicity, counter-screen for TGF-b inhibitors. HepG2 CAGA-GFP viability, ATP luminescence, 18 h. 410,000 compounds, 0.76% hits. Potency, µM (highest dose often 46.1 µM), for the others: at the highest dose activity change, negative = cytotoxicity, hits mostly cytotoxic; also: potency is read from the fitted curve at half-maximal effect
#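 HepG2 CAGA-GFP cells (1000/well, DMEM with 1% FBS) received compound, then TGF-beta at 500 pg/mL final, and were incubated 18 hours at 37 degrees C. Viability was read by CellTiter-Glo luminescence. Media-only wells were set as complete cell-killing and DMSO as no toxicity.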
# An asterisk follows results filed as active; ? = inconclusive; / = no result shown; ! = a repeat was not active. In the library only some 19% were active in any assay of this set; here they are far more common. Unless noted, calls follow the shape of the dose curve; as a rule, active = well fitted curve in the direction sought with a large enough effect; inconclusive = small, poorly fitted or top-dose-only effect, or another doubt; inactive = no such curve, though single readings can be large; an effect the other way counts as inactive or inconclusive.
SMILES,TDP1 cell CPT,TGFb inhibitor,IL-1B inflam inh,DT40 TDP1 no CPT,ASM inhibitor,HepG2 tox
CC1CCN(CC(O)Cn2c3ccccc3c3ccccc32)CC1 (stereo not drawn),-23%,0%,-63*,?,-1%,5%
C/C(=N/NC(=O)CNc1ccc(C)cc1)c1ccc(Br)s1,18µM*,-18%,-1,18µM*,-12%,-10%
CSc1ccc(C(=O)N2CCc3ccc(NC(=O)c4ccccn4)cc3C2)cc1,?,?,0,?,-5%,-29%
COc1ccc(-c2cc(C(=O)Oc3ccc(C#N)cc3)no2)cc1,4%,31%,/,-20%,/,7%
Cc1ccc2c(CN(C)Cc3cccc(Cl)c3)cc(=O)oc2c1C,?,-14%,-12,29µM*,-5%,-34%
Cc1ccccc1OCC(=O)Nc1ccccc1C(=O)NC1CC1,?,-19%,-5,21µM*,-2%,-14%
COC(=O)c1c(SC)nc2ccccc2c1OCc1ccccc1C,?,-19%,/,13µM*,/,-32%
N=C1N(c2ccccc2)C(=S)C(=Nc2ccccc2)N1c1ccccc1,18µM*,1.6µM*,13,13µM*,-3%,20%
O=C(NNc1nc2ccc(Cl)cc2s1)c1cc(-c2cccs2)nc2ccccc12,2.6µM*,8.9µM*,174,5.2µM*,-8%,-61%
CC(C)n1nccc1N(Cc1ccc(C#N)cc1)S(=O)(=O)c1ccccc1,12%,7%,21,?,-2%,-9%
COC(=O)CSC1=NS(=O)(=O)c2ccccc21,1.5µM*,19%,?,2.3µM*,1%,12%
Oc1c(C(c2ccccc2)N2CCC3(CC2)OCCO3)sc2nc(-c3ccco3)nn12 (stereo not drawn),-6%,-22%,/,-11%,/,1%
Cc1cc(Br)cc(C)c1OCC(=O)NNC(=O)CCC(=O)NCc1ccccc1,-1%,-9%,6,8%,-2%,-17%
Cn1nc(-c2ccccc2F)c2cc(C(=O)Nc3cc(F)ccc3F)sc21,?,-16%,/,?,/,-33%
Cc1cc(N2CCN(c3ccccc3)CC2)nc(NCc2ccccc2)n1,21µM*,-27%,20,16µM*,-13%,-42%
COc1ccc(CNc2ncnc3nc[nH]c23)cc1,14µM*,8%,/,14µM*!,/,-5%
Cc1ccc(NC2=C(Cl)C(=O)OC2OC(=O)c2ccco2)cc1C (stereo not drawn),?,-17%,-87*,?,-2%,-18%
CNC(=O)C1Cc2c(-c3ccc(Cl)cc3)ccnc2O1 (stereo not drawn),-28%,26%,4,?,/,-2%
COc1ccc(CCNC2CC(=O)N(CCc3ccccc3)C2=O)cc1 (stereo not drawn),-18%,?,9,-15%,3%,-11%
Cc1ccc(NC(=S)N(CCN(C)C)Cc2cc3cc(C)ccc3[nH]c2=O)cc1,?,3%,-68*,?,-1%,-12%
CCc1ccccc1NC(=O)Cn1c(=O)n(CC(=O)NCCc2ccccc2)c(=O)c2ccccc21,-23%,2%,/,-5%,/,-6%
